Assay outcomes (PubChem BioAssay)
Only some compounds are listed: those with a hit (about 1.6% of all), similar ones and a draw of the others.
KCNQ2 enhance: enhances the rat KCNQ2 potassium channel. 310,000 tested, 0.54% active. O88943. CHO-K1 KCNQ2, FluxOR thallium flux fluorescence; hits give high values. B-score at 10 µM;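 active = fluorescence ratio B-score at least 3 SD of library B-scores, with initial fluorescence B-score within 3 of them, cut at about 5.3 in these data; same plate scores as AID 2156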;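 also: B-score of peak minus minimum over baseline fluorescence ratio after K+ and Tl+ stimulus; positive B-score means potentiation of KCNQ2 with more thallium influx and brighter signal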
KCNQ2 inh: inhibitors of rat KCNQ2 potassium channel; AID 2156; CHO-K1 KCNQ2, FluxOR thallium flux, 20 min; hits give low values; O88943; 310,000 tested, 1.1% active; B-score at 10 µM;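 active = fluorescence ratio B-score at most minus 3 library SDs, with starting brightness B-score within 2 library SDs, cut at about -5.5 in these data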
Kir21 confirm: confirmation of mouse Kir2.1 potassium channel inhibitors | Kir2.1-expressing cells, FluxOR thallium flux fluorescence; hits give low values | Tl flux remaining, % of negative control (hits give low values), % at 10 µM | 2,300 tested, 41% active | shares compounds with KCNQ2 enhance;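 active = Primary-screen hit whose thallium flux fell at least 3 control SD below untreated wells in both duplicates, with normal baseline fluorescence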;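 also: 0% = blank wells without stimulus and 100% = stimulated no-compound controls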
HEK293 ctr: alters thallium flux in parental HEK293 cells, Kir2.1 counter-screen | 2,300 tested, 19% active | AID 2105 | shares compounds with KCNQ2 enhance | FluxOR thallium flux fluorescence; 0% = unstimulated blank wells | FluxOR signal as % of negative control (100 = no effect), % at 10 µM;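 active = dye signal at least 3 control SD above or below untreated wells in both duplicates, raw fluorescence within 3, either direction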;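 also: percent is based on the flux ratio of peak minus minimum fluorescence over baseline F0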
CHO-K1 Tl ctr: parental CHO-K1 activity in KCNQ2 potentiator counter-screen | shares compounds with KCNQ2 enhance | parental CHO-K1 cells, FluxOR thallium flux fluorescence; zero = vehicle mean+3SD, 100% = vehicle-minus-blank window | activity increase over 3SD of controls, % at 10 µM | 1,200 tested, 43% active;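 active = signal rise of at least 3 SD above the untreated control mean, in both duplicate wells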;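 also: counter screen of KCNQ2 potentiator hits so any rise reflects channel-independent effects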
KCNQ1 pot spec: selectivity of KCNQ2 potentiators: effect on human KCNQ1. shares compounds with KCNQ2 enhance. CHO KCNQ1 stable, FluxOR thallium flux fluorescence; beyond 3SD, as % of vehicle-control signal. activation over 3SD threshold, % at 10 µM. 1,200 tested, 28% active. AID 2283;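 active = fluorescence ratio rise of at least 3 SD of vehicle wells above their mean, in both replicate wells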;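 also: 0% = vehicle mean plus 3 SD and 100% = vehicle minus unstimulated blank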
Target sequence (P51787 whole entry, looked up): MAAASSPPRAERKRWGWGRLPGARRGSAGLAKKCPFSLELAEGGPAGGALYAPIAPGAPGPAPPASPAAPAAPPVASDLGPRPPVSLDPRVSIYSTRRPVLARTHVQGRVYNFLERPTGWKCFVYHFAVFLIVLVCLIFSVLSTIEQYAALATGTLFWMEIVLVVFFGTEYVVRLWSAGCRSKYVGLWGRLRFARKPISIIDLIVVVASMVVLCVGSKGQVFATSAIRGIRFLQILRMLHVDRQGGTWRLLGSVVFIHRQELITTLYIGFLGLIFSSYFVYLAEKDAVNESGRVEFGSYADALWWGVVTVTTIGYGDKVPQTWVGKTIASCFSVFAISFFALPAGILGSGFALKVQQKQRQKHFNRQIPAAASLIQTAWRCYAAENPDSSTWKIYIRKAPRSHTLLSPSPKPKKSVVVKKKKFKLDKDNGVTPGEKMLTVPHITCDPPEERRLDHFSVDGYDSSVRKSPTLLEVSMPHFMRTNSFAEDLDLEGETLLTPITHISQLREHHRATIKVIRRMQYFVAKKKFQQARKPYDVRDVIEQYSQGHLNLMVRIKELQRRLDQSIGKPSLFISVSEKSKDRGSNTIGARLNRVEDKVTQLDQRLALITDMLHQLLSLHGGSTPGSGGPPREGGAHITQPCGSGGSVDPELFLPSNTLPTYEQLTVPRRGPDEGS
KCNQ2 pot confirm: confirmation of rat KCNQ2 potassium channel potentiators; shares compounds with KCNQ2 enhance; potentiation, less the hit threshold, % at 10 µM; 1,200 tested, 68% active; CHO-KCNQ2 cells, FluxOR thallium flux fluorescence;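 active = fluorescence ratio rising 3 SD or more over the vehicle control mean in both replicates, plus primary screen hit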;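 also: peak minus minimum thallium fluorescence divided by baseline after K/Tl stimulus; 0% = vehicle mean plus 3 SD and 100% = vehicle minus unstimulated blank difference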
Kir21 spec: tests whether KCNQ2 potentiators also affect mouse Kir2.1 | AID 2345 | 1,200 tested, 2% active | activity over 3SD threshold, % at 10 µM | HEK293 Kir2.1, FluxOR thallium flux fluorescence | shares compounds with KCNQ2 enhance;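 active = fluorescence ratio rise of at least 3 SD above the vehicle-control mean, seen in both replicates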;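 also: 0% = vehicle mean plus 3 SD and 100% = vehicle minus no-stimulus blank window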
KCNQ2 W236L pot: KCNQ2 potentiators acting on retigabine-insensitive rat KCNQ2 W236L mutant; current increase over 3SD of negative controls (%), hits give high values, % at 25 µM; shares compounds with KCNQ2 enhance; CHO KCNQ2-W236L, automated patch clamp current; 940 tested, 10% active;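 active = current increase at least 3 SD of the untreated controls above them in both duplicate recordings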
An asterisk follows results filed as active; i = inactive; . = no result given.

SMILES | KCNQ2 enhance | KCNQ2 inh | Kir21 confirm | HEK293 ctr | CHO-K1 Tl ctr | KCNQ1 pot spec | KCNQ2 pot confirm | Kir21 spec | KCNQ2 W236L pot
Cc1ccc(NC(=O)Cc2ccccc2)c(C)c1 | 6.4* | i | . | . | 3.4* | -5 | 7.4* | -48 | i
O=C(Nc1cccc(NC(=O)c2ccco2)c1)c1cccc(Br)c1 | 1.4 | i | . | . | . | . | . | . | .
COc1ccc(CCNC(=O)COc2ccc(N(C)S(=O)(=O)c3ccc(Cl)cc3)cc2)cc1 | -6.5 | -6.5* | i | i | . | . | . | . | .
Cc1nn(C)c(C(=O)NC(=S)Nc2ccccc2Br)c1Cl | 6.8* | i | i | 216%* | 0 | -8 | 55* | -20 | i
CCOc1ccc(OCC(=O)NCc2n[nH]c(=O)c3ccccc23)cc1 | . | i | . | . | . | . | . | . | .
COC(=O)Cn1c2nc3ccccc3nc2c2cccc(C)c21 | . | i | . | . | . | . | . | . | .
COc1ccc(CCNc2nc3ccccc3n3cnnc23)cc1OC | 0.26 | i | . | . | . | . | . | . | .
O=C(c1cccs1)c1ccc(-c2cccs2)s1 | . | i | . | . | . | . | . | . | .
Fc1ccc(Nc2nnc(C(F)(F)F)s2)cc1Cl | 7.2* | i | i | i | -4 | 76* | 16* | -30 | i
Cc1ccc(C(C)NC(=O)c2cccs2)cc1C (configuration not stated) | 8.5* | i | i | i | -9 | 13* | 2.3* | -29 | i
CCC(=O)N1CCc2cc(Br)cc(S(=O)(=O)NC3CCN(Cc4ccccc4)CC3)c21 | . | i | . | . | . | . | . | . | .
COc1ccc(/C=N/Nc2cc(C)nc3ccccc23)cc1 | . | i | 35%* | i | . | . | . | . | .
c1ccc2c(NCCc3c[nH]c4ccccc34)c3ccccc3nc2c1 | . | i | 38%* | i | . | . | . | . | .
O=C(O)c1[nH]c2ccccc2c1CC(=O)N1CCN(c2ccccc2)CC1 | . | i | . | . | . | . | . | . | .
O=C(O)CC(CNS(=O)(=O)c1cccc2nsnc12)c1ccccc1 (configuration not stated) | . | i | . | . | . | . | . | . | .
COc1cccc(C(=O)Nc2ccc(NC(C)=O)cc2)c1 | . | i | . | . | . | . | . | . | .
C=CCn1c(SCC(=O)c2cccs2)nc2sc(C)c(C)c2c1=O | . | i | . | . | . | . | . | . | .
CC1=NN(C(N)=S)C(=O)C1N=Nc1cccc2ccccc12 (configuration not stated) | . | i | . | . | . | . | . | . | .
CCOc1ccccc1NC(=O)NC(C)c1ccc2c(c1)OCO2 (configuration not stated) | 5.8* | i | i | i | 4.2* | 73* | 25* | -37 | i
COc1ccccc1N1CCN(C(=O)CSc2nc(C)c(Cc3ccccc3)c(=O)[nH]2)CC1 | 9.2* | i | i | i | -13 | -17 | 29* | -27 | i
CC[C@@H](C)[C@H](CN[C@H](CNC)C(C)C)NC[C@@H](C)c1ccc(CC(C)C)cc1 | . | i | 26%* | i | . | . | . | . | .
O=C1C(Br)=Cc2cccc3cccc1c23 | . | i | . | . | . | . | . | . | .
S=c1nc(-c2cccc(Br)c2)[nH][nH]1 | 0.18 | i | . | . | . | . | . | . | .
CC1(OC(=O)CCc2ccccc2)C(=O)C=C2C=C(c3ccc(C#N)cc3)N(C3CCCCC3)C=C2C1=O (configuration not stated) | . | i | . | . | . | . | . | . | .
CCOC(=O)/C(=N/Nc1ccc(Cl)cc1)Sc1nnnn1-c1ccc(C)cc1 | 0.07 | i | . | . | . | . | . | . | .
SMILES | KCNQ2 enhance | KCNQ2 inh | Kir21 confirm | HEK293 ctr | CHO-K1 Tl ctr | KCNQ1 pot spec | KCNQ2 pot confirm | Kir21 spec | KCNQ2 W236L pot
COCC(=O)Nc1sc2c(c1C(=O)OC)CCCC2 | . | i | . | . | . | . | . | . | .
CCOC(=O)c1c(CSc2ccccc2)n(C)c2cc(Br)c(O)c(CN(C)C)c12 | . | i | . | . | . | . | . | . | .
CC(CC(=O)NCc1ccc(Cl)cc1)c1ccccc1 (configuration not stated) | 5.9* | i | i | i | -7 | -23 | -2 | -48 | i
COC(=O)CCCC(=O)N1CCCC(N(C)CCc2ccccc2)C1 (configuration not stated) | 0.28 | i | . | . | . | . | . | . | .
CCCCSCCCNC(=O)Nc1cccc(OC)c1 | 8.6* | i | i | i | -14 | -16 | 15* | -36 | i
CC(=O)c1ccc(N2CCN(C(=O)c3ccc(-c4ccccc4)cc3)CC2)cc1 | . | i | . | . | . | . | . | . | .
COc1ccc(CCNC(=S)Nc2cccc3ccccc23)cc1 | . | i | . | . | . | . | . | . | .
CC(=O)c1c(C)nc(-c2ccccc2)nc1N | 0.05 | i | . | . | . | . | . | . | .
Cc1cccc(C(=O)NNC(=O)c2ccc(Cl)cc2)c1O | 0.27 | i | . | . | . | . | . | . | .
Cc1ccoc1C(=O)Nc1ccc2ccccc2c1 | 19* | i | i | i | 49* | -17 | 75* | -18 | i
CC(C)CNc1nnnc2c1sc1nc(N3CCOCC3)c3c(c12)CCCC3 | . | i | . | . | . | . | . | . | .
Cc1ccc(S(=O)(=O)CCCS(=O)(=O)c2ccc(C)cc2)cc1 | . | i | 67%* | i | . | . | . | . | .
COc1ccc(C2CC(c3ccccc3)Nc3nc(NC(=O)c4cccs4)nn32)cc1 (configuration not stated) | 0.27 | i | . | . | . | . | . | . | .
Nc1ccc(C(=O)N/N=C2\CCCc3c2[nH]c2ccccc32)cc1 | 0.77 | i | . | . | . | . | . | . | .
O=S(=O)(NCc1csc(-c2cccs2)n1)c1cccs1 | . | i | . | . | . | . | . | . | .
CC1(C)Cc2nc(-c3ccccc3)nc(SCC(=O)N3CCOCC3)c2CO1 | . | i | . | . | . | . | . | . | .
Cc1nc(-c2ccccc2)nc(-c2ccccc2)n1 | . | i | . | . | . | . | . | . | .
CCn1c(=O)c2cc(C(=O)N(C)c3ccc(OC)cc3OC)sc2c2ccccc21 | . | i | . | . | . | . | . | . | .
CC(=O)Nc1ccc(NC(=O)[C@@H]2CCCN2S(=O)(=O)c2ccc3c(c2)OCCO3)cc1 | . | i | . | . | . | . | . | . | .
COc1ccc(-c2csc(NC(=O)c3ccc(OCC(=O)N4CCOCC4)c(OC)c3)n2)cc1 | 0.02 | i | . | . | . | . | . | . | .
CCc1ccc(C(C)NC(=O)c2cccs2)cc1 (configuration not stated) | 5.3* | i | i | i | -18 | 46* | -2 | -33 | i
